Source: PubChem BioAssay AID1159580 (chemical genetic matrix, 2015)
The campaign covered roughly 5,500 compounds. About 2,000 (36%) were called active. Not shown: some 18% with an inconclusive outcome. Cut-off read from the data, not from the text of the source: active = normalized growth mostly below about 0.91 (no sharp cut-off); inconclusive = no clear call, values can overlap the other calls; inactive = mostly above about 0.92. Some of the results follow.

Test: chemical genetic growth profiling, strain panel (AID 1159580);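 note: tested at 20 µM; growth read once vehicle control cultures reached saturation at 30 °C; 1 = growth at the plate median or of vehicle wells; lower values mean less growth of the strain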
Conditions: S. cerevisiae deletion strains, growth OD

Measured: normalized growth

NCC#Cc1ccccc1
inactive: locus YAL013W, strain DEP1, hits give low values 1.04 | locus YAL040C, strain CLN3, hits give low values 0.989 | locus YCL061C, strain MRC1 (second series), hits give low values 1.01 | locus YDR150W, strain NUM1, hits give low values 1.02 | locus YDR363W, strain ESC2, hits give low values 1.02 | locus YER002W, strain NOP16, hits give low values 1 | locus YGR229C, strain SMI1, hits give low values 1.07 | locus YMR263W, strain SAP30, hits give low values 1 | locus YMR307W, strain GAS1, hits give low values 1.01 | locus YNL128W, strain TEP1, hits give low values 1.01 | locus YNL153C, strain GIM3, hits give low values 1.15 | locus YNL175C, strain NOP13, hits give low values 1.01 | locus YNL197C, strain WHI3, hits give low values 1.01 | locus YNL224C, strain SQS1, hits give low values 1.01 | locus YOR083W, strain WHI5 (second series), hits give low values 1.01 | locus YPL055C, strain LGE1, hits give low values 1.04
